Compounds with a hit are over-represented: about 2.8% of the library has one in this group of screens.
ERa coact inh – ERα–SRC-1 coactivator interaction inhibitors, primary screen, biochemical, TR-FRET, ERα LBD, estradiol-bound | TR-FRET ER-alpha LBD / SRC-1 peptide | inhibition, % at 25.6 µM | hit rate 1.7% among 86,000 | Estrogen receptor (Homo sapiens), P03372; in the data active means inhibition above about 50%
ERa coact pot – enhancers of ERα–SRC-1 coactivator binding, primary screen, biochemical, TR-FRET, ERα LBD, low estradiol. TR-FRET ERalpha-LBD/SRC-Cy5 coactivator binding, 2 h; 100 = basal binding, no effect. coactivator binding (% of control), % at 25.6 µM. hit rate 1.3% among 86,000. AID 639, 2007; in the data active means activity above about 200%;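 further: binding measured in presence of low estradiol as agonist stimulus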
Smad3 FoxH1 inh – Smad3/FoxH1 peptide binding inhibitors, primary screen, biochemical, TR-FRET; Mothers against decapentaplegic homolog 3 (Homo sapiens), P84022; TR-FRET Smad3/Dy647-FoxH1 peptide binding, europium anti-His; inhibition, % at 25 µM; hit rate 0.29% among 88,000; AID 630, 2007;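 active means compounds that reduce the energy-transfer binding signal between the protein and its labelled peptide by more than half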
Target sequence (P84022 whole entry, looked up): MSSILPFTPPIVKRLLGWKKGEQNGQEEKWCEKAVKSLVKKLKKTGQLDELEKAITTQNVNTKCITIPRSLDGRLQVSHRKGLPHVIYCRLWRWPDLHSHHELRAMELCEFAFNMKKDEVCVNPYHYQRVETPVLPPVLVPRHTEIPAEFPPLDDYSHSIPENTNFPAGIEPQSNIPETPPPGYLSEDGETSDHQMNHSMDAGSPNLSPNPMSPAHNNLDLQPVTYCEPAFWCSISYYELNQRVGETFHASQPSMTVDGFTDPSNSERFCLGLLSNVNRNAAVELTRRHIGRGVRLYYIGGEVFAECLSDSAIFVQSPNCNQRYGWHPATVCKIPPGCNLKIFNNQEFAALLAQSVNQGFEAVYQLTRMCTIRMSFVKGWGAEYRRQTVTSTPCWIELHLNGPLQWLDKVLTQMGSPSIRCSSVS
MRP1 act – H69AR viability gain despite doxorubicin, primary screen, MRP-1 activator project, H69AR cells, CellTiter-Glo; viability increase, % at 10 µM; hit rate 0.61% among 140,000; viability rescue; AID 799, 2007;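 active means viability gain under doxorubicin at or above a set limit, the compound median plus 3 SD, cut at about 4.7% in these data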;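 further: MRP-1 overexpressing cells given doxorubicin 25 µM after compound pretreatment; 18-22 h compound pretreatment then 72 h with doxorubicin before readout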
ERb coact inh – inhibitors of ERβ-SRC1 coactivator interaction, primary screen, biochemical, TR-FRET, ERβ LBD, SRC-1 peptide; TR-FRET ER-beta LBD / SRC1-Cy5 peptide binding; receptor agonist-loaded with 1 µM estradiol; inhibition, % at 25.6 µM; hit rate 1.3% among 86,000; AID 633, 2007;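 active means compounds whose percent inhibition of the receptor-coactivator binding signal exceeds about 50% in the single-dose screen, limit read from the data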
MRP resist rev – reversal of MRP1-mediated doxorubicin resistance, primary screen, H69AR cells, doxorubicin co-treatment. differential viability (reversal), % at 10 µM. AID 602, 2007. H69AR cells + 2 uM doxorubicin, CellTiter-Glo, 72 h. hit rate 0.04% among 85,000;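 active means viability drop by adding the cancer drug above about 55%, with treated viability meeting a 40% cutoff, limit read from the data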;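 further: larger differential means the compound sensitizes cells more to doxorubicin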
Numbers stand for hits; 0 = inactive; - = no result shown; [ ] = another dose, or the depositor's remark.

SMILES	ERa coact inh	ERa coact pot	Smad3 FoxH1 inh	MRP1 act	ERb coact inh	MRP resist rev
CCN=C(N/N=C/c1ccc([N+](=O)[O-])cc1)SC	-	-	-	0	-	-
COc1cccc(C2N(c3cccc(Cl)c3)C(=O)C3CCCN32)c1 (stereo not given)	0	0	0	0	0	0
O=C(O)Cc1cccnc1	-	-	0	-	-	-
O=C(CCC1N=C2c3ccccc3N=C(SCc3cccc(Cl)c3)N2C1=O)NCc1ccco1 (stereo not given)	0	257[fluorescence artefact?]	0	0	0	0
O=S(=O)(O)c1cc(O)c2c(N=Cc3ccccc3O)cc(S(=O)(=O)O)cc2c1	-	-	0	-	-	-
O=C(Nc1ccc2c(c1)OCO2)c1cccc2c1C(=O)N(Cc1cccnc1)C2	77[fluorescence artefact?]	0	0	0	61	0
CCc1ccc(Cn2nnc(C(=O)Nc3cccc(C)c3)c2N)cc1	0	0	0	0	0	0
COc1ccc(-c2nnc3sc(COc4ccccc4)nn23)cc1	0	0	0	0	0	0
CC(C)c1ccc2c(c1)CC[C@@H]1[C@](C)(CN)CCC[C@@]21C	-	-	0	-	-	-
CC[C@H](C(=O)c1cccs1)C(O)(C(F)(F)F)C(F)(F)F	-	-	0	-	-	-
CCOC(=O)c1c(NS(=O)(=O)c2ccc(Br)cc2)sc2c1CCC2	60.6[fluorescence artefact?]	0	0	0	55.7	0
CN=c1scc(C)n1/N=C/c1ccc(O)c(O)c1O	97[fluorescence artefact?]	0	0	12	100[fluorescence artefact?]	0
Cc1ccc(NC(=O)CSc2nnc(-c3ccco3)c(-c3ccco3)n2)cc1	80.9[fluorescence artefact?]	0	0	0	73.6[fluorescence artefact?]	0
CN(C)CCNC(=O)c1ccccc1-c1ccccc1	0	0	0	0	0	0
Cc1ccc2c(Cl)cc(Cl)c(OCC(=O)NCc3ccco3)c2n1	93.3[fluorescence artefact?]	0	0	0	83.9	0
Cn1c(C(=O)NCCCN2CCCCCC2)cc2c(=O)n(C)c3ccccc3c21	53.3[fluorescence artefact?]	0	0	0	0	0
CCOc1ccc(Cn2nnc(C(=O)Nc3cc(OC)cc(OC)c3)c2N)cc1	0	257[fluorescence artefact?]	0	0	0	0
Cc1ccc(NC(=O)c2nnn(-c3cc(C)cc(C)c3)c2N)cc1	0	0	0	0	0	0
CCOC(=O)c1cc2c(N)c(C(=O)c3cc(C#N)c(SC)nc3C)sc2nc1C	69[fluorescence artefact?]	0	0	0	0	0
CCOC(=O)c1c(COC(=O)c2ccco2)nc2ccccc2[n+]1[O-]	0	0	0	0	0	0
O=C(N/N=C/c1ccccn1)c1cc(-c2ccc3ccccc3c2)n[nH]1	-	-	-	7.5	-	-
c1ccc(-c2nc(C3CCCCC3)no2)cc1	0	0	0	0	68.2	0
COc1ccc(Cn2c3ccc(OC)cc3c3nc4ccccc4nc32)cc1	-	-	-	0	-	-
CCn1c(Cc2ccc(OC)cc2)nnc1SCC(=O)N1CCN(c2ccccc2)CC1	0	591[fluorescence artefact?]	0	0	0	0
Cc1csc(C(C#N)C(=O)c2cc3ccccc3o2)n1 (stereo not given)	0	0	0	6.1	0	0
SMILES	ERa coact inh	ERa coact pot	Smad3 FoxH1 inh	MRP1 act	ERb coact inh	MRP resist rev
Cc1ccc(S(=O)(=O)Nc2nc3ccccc3nc2NCc2ccc3c(c2)OCO3)cc1C	-	-	-	5.9	-	-
CN(C)C(=O)C1CCN(Cc2c[nH]c3ccccc23)CC1	-	-	0	-	-	-
CCOC(=O)c1c(NC(=O)CSc2nnc(CNC(=O)c3ccco3)n2C)sc2c1CCC2	65.3	0	0	0	0	-
O=S(=O)(NCc1csc(-c2cccnc2)n1)c1cccs1	71	0	0	0	0	0
CCOc1ccc(OCC)c(NC(=O)CSc2nc3ccccc3c(=O)n2C)c1	50[fluorescence artefact?]	0	0	0	0	0
CCOC(=O)Nc1nc(-c2ccccc2)c(C)s1	-	-	0	-	-	-
Cc1cccc(C)c1NC(=S)N/N=C/c1ccc(OCCC(C)C)cc1	-	-	-	0	-	-
COc1cccc(Nc2ncc(C(=O)O)c3ccccc23)c1	0	0	0	5.1	0	0
CCOC(=O)NCc1ccc2c(c1)cc(C)n2C	-	-	-	0	-	-
O=C(O)C[C@H](Cc1ccc2c(c1)OCO2)C(=O)O	-	-	0	-	-	-
O=C(NCc1ccccn1)c1cn(CCc2ccccc2)nn1	0	0	0	0	0	57
Cc1ccc(/C=c2\sc3nc(-c4cccnc4)nn3c2=O)cc1	69[fluorescence artefact?]	0	0	0	0	0
Cc1ccc2oc(-c3ccc(C)c(NC(=S)NC(=O)c4cccs4)c3)nc2c1	-	-	-	0	-	-
CC(=O)O[C@H]1CC[C@@]2(C)C(=CC[C@H]3[C@H]2CC[C@]2(C)[C@@H]4[C@@H](C)[C@]5(CC[C@H](C)CN5)O[C@@H]4C[C@@H]32)C1	-	-	0	-	-	-
Cc1ccc(CN2CCc3c(OCc4ccc(F)cc4)cccc3C2=O)cc1	-	-	-	0	-	-
Cc1cc(C)cc(-c2nc(-c3ccncc3)no2)c1	0	0	0	0	0	0
C=C[C@]1(C)C[C@H](OC(=O)CO)[C@]2(C)C3C(=O)CC[C@]3(CC[C@H]2C)[C@H](C)[C@H]1O (stereo not given in full)	-	-	0	-	-	-
Cc1cc(-c2csc(N)n2)c(C)n1C	71[fluorescence artefact?]	0	0	0	83[fluorescence artefact?]	0
Cc1ccc2[nH]c(=O)c(-c3nc4ccccn4c3NCc3ccco3)cc2c1	53.0	0	0	0	0	0
CCOc1ccc(OCC)c(NC(=O)CSc2nc3cccnc3n2C)c1	-	-	-	0	-	-
CCN(CC)CCNC(=O)c1cc(Cl)c(N)cc1OC	0	0	0	0	56	0
CC1(C)S[C@H]2[C@H](NC(=O)C3(N)CCCCC3)C(=O)N2[C@@H]1C(=O)O	-	-	0	-	-	-
Cc1ccc(C)c(S(=O)(=O)Nc2ccccc2C(=O)Nc2ccc(S(=O)(=O)Nc3ncccn3)cc2)c1	-	-	-	0	-	-
CCc1nnc(NC(=O)CCC(=O)N2CCN(Cc3ccc(Cl)cc3)CC2)s1	0	0	0	6.3	0	0
COc1ccc(Cc2nc3ccc(S(=O)(=O)N4CCOCC4)cc3[nH]2)cc1	60	0	0	0	0	0
CC(C)(C)c1ccc(-c2nc(-c3ccncc3)no2)cc1	0	0	0	6.2	0	0
CCOc1ccc(-c2cc(CCCC(=O)NCc3ccco3)no2)cc1	0	204.1	0	0	0	0
O=Cc1cn(-c2ccccc2)nc1-c1cc2c(ccc3ccccc32)oc1=O	51.6	229.8[fluorescence artefact?]	0	0	0	0
CN1CCc2c(sc(/N=C/c3cccs3)c2C(N)=O)C1	0	0	0	0	74[fluorescence artefact?]	0

Compound activity from PubChem BioAssay.
